Source: PubChem BioAssay (Tox21)
Unmarked numbers belong to inactive results. Records with an inconclusive call do not appear. A call without a number means that no potency is given here. Active and inactive are the calls of the source. Unless noted, calls come from the whole dose curve; as a rule, active = well fitted curve in the direction sought with a large enough effect in the repeat runs; inconclusive = weak or mixed curves; inactive = no such curve, though single readings can be large; an effect the other way counts as inactive or inconclusive.

Assays:
[1] = A CellTox Green Cytotoxicity Assay to monitor cytotoxicity in HEK293 cells - 32 hour (AID 1224881); note: nearly all actives have a fitted effect of over 40% in size; note: potency is the fitted concentration of half-maximal effect
How it was run: (§1)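 Dead-cell fluorescence measured kinetically: asymmetric cyanine dye, HEK293, 600 cells/well, 5 h settle, 23 nL cpd/DMSO, 37 C, reads 0–40 h every 8 h.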

[2] = A CellTox Green Cytotoxicity Assay to monitor cytotoxicity in HepG2 cells - 0 hour (AID 1224882); note: nearly all actives have a fitted effect of over 35% in size
How it was run: (§2)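 First, HepG2 cells (600/well) mixed with reagent were plated; second, after 5 h at 37 C they received compounds via pintool; third, fluorescence was measured at 0 h through 40 h at 8 h intervals.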

[3] = A CellTox Green Cytotoxicity Assay to monitor cytotoxicity in HEK293 cells - 8 hour (AID 1224884); note: nearly all actives have a fitted effect of over 35% in size
How it was run: as §1

[4] = qHTS RealTime-Glo MT Cell Viability Assay in HepG2 cells - 16 hour (AID 1224885); note: nearly all actives have a fitted effect of over 50% in size; note: potency is the fitted concentration of half-maximal effect
How it was run: (§3)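 Viability was tracked continuously by NanoLuc luminescence from prosubstrate reduced by living HepG2 cells, at successive time points over 40 h of compound exposure. Cells with reagent were preincubated 5 h at 37 °C before compound addition.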

[5] = qHTS RealTime-Glo MT Cell Viability Assay in HEK293 cells - 24 hour (AID 1224886); note: nearly all actives have a fitted effect of over 50% in size; note: potency is the fitted concentration of half-maximal effect
How it was run: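 Viability tracked continuously by luminescence as live cells reduce a prosubstrate for NanoLuc; HEK293 cells preincubated 5 h, compound-treated at 37 C, and read at 0, 8, 16, 24, 32 and 40 h.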

[6] = qHTS RealTime-Glo MT Cell Viability Assay in HEK293 cells - 8 hour (AID 1224887); note: nearly all actives have a fitted effect of over 50% in size; note: potency is the fitted concentration of half-maximal effect
How it was run: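 600 HEK293 cells per well, dispensed already mixed with RealTime-Glo MT reagents. Compound dosing came 5 h later. The same wells were read for luminescence at 0, 8, 16, 24, 32 and 40 h of exposure at 37 C.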

[7] = A CellTox Green Cytotoxicity Assay to monitor cytotoxicity in HEK293 cells - 16 hour (AID 1224888); note: nearly all actives have a fitted effect of over 35% in size; note: potency is the fitted concentration of half-maximal effect
How it was run: as §1

[8] = qHTS RealTime-Glo MT Cell Viability Assay in HepG2 cells - 0 hour (AID 1224889); note: nearly all actives have a fitted effect of over 50% in size; note: potency is the fitted concentration of half-maximal effect
How it was run: as §3

[9] = A CellTox Green Cytotoxicity Assay to monitor cytotoxicity in HepG2 cells - 8 hour (AID 1224890); note: nearly all actives have a fitted effect of over 45% in size; note: potency is the fitted concentration of half-maximal effect
How it was run: as §2

[10] = qHTS assay to identify small molecule antagonists of the estrogen receptor alpha (ER-alpha) signaling pathway using the BG1 cell line in the presence of 0.1 nM 17-beta-estradiol - cell viability counter screen (AID 1259241); note: nearly all actives have a fitted effect of over 40% in size; note: potency is the fitted concentration of half-maximal effect
How it was run: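 Live-cell protease activity (CellTiter-Fluor fluorescence, 30 min) was read in the same wells after VM7Luc4E2 cells had been exposed to compounds with 0.1 nM 17beta-estradiol for 22 hr at 37C.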

[11] = qHTS assay to identify small molecule antagonists of the androgen receptor (AR) signaling pathway using the MDA cell line in the presence of 0.5 nM R1881 - cell viability counter screen (AID 1259242); note: nearly all actives have a fitted effect of over 45% in size; note: potency is the fitted concentration of half-maximal effect
How it was run: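 qHTS format. MDA-kb2 (MMTV-luc, AR/GR responsive) + cpd + 0.5 nM R1881 final, 16 hr 37C/0% CO2 → CellTiter-Fluor 30 min → fluorescence intensity.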

[12] = target: Estrogen receptor (Homo sapiens) (UniProt P03372); assay: qHTS assay to identify small molecule antagonists of the estrogen receptor alpha (ER-alpha) signaling pathway using the BG1 cell line in the presence of 0.1 nM 17-beta-estradiol (AID 1259244); note: nearly all actives have a fitted effect of over 50% in size
How it was run: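 Reporter is a stably transfected luciferase under four estrogen responsive elements in VM7Luc4E2 cells expressing native full-length ER-alpha; inhibition of 0.1 nM (final) 17beta-estradiol-driven signal over 22 h is read by luminescence.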

[13] = qHTS assay to identify small molecule HDAC inhibitors (AID 1259364); note: potency is the fitted concentration of half-maximal effect;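 note: wild-type HCT-116 cells with endogenous class I/II HDAC activity; nearly all actives have a fitted effect of over 45% in size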
How it was run: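 Quantitative high-throughput format: overnight-seeded HCT-116 cells got compounds for 2 hr at 37C; HDAC-Glo I/II reagent added, 30 min RT, luminescence measured.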

[14] = qHTS assay to identify small molecule HDAC inhibitors - cell viability counter screen (AID 1259365)
How it was run: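 HCT-116 (wild type), 1,500 cells/well, overnight 37C/5% CO2; compound in DMSO 2hr; CellTiter-Glo 30min RT; luminescence read.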

[15] = qHTS assay to identify small molecule agonists of the sonic hedgehog signaling (Shh) pathway - cell viability counter screen (AID 1259366); note: nearly all actives have a fitted effect of over 50% in size; note: potency is the fitted concentration of half-maximal effect
How it was run: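 CellTiter-Fluor fluorescence read-out, 1 hr at 37C, added after 23hr compound exposure. Cells: 3T3 Gli1-Luc, an NIH/3T3 clone with stably integrated Gli1-Luc reporter, plated 4hr before compound.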

[16] = qHTS assay to identify small molecule antagonists of the sonic hedgehog signaling (Shh) pathway - cell viability counter screen (AID 1259367); note: nearly all actives have a fitted effect of over 55% in size; note: potency is the fitted concentration of half-maximal effect
How it was run: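 Tox21 library chemicals were tested on a Gli1-Luc NIH/3T3 clone (2,000 cells/well) stimulated by conditioned medium; viability was quantified as fluorescence from CellTiter-Fluor reagent added at 23 hr.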

[17] = qHTS assay to identify small molecule agonists of the sonic hedgehog signaling (Shh) pathway (AID 1259368; calls by dose curve;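 note: NIH/3T3-derived 3T3Gli1-Luc cells carrying a stable Gli1-driven firefly luciferase reporter; series mostly up to about 92 µM; nearly all actives have a fitted effect of over 15% in size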)
How it was run: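 Quantitative high-throughput format using a Gli1-driven firefly luciferase reporter line derived from NIH/3T3 cells. After a 24 hr compound treatment at 37 C and 5% CO2, luminescence reported Gli1 response element activity.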

[18] = A CellTox Green Cytotoxicity Assay to monitor cytotoxicity in HepG2 cells - 32 hour (AID 1224883); note: nearly all actives have a fitted effect of over 50% in size; note: potency is the fitted concentration of half-maximal effect
How it was run: as §2

[19] = target: Androgen receptor (Homo sapiens) (UniProt P10275); assay: qHTS assay to identify small molecule antagonists of the androgen receptor (AR) signaling pathway using the MDA cell line in the presence of 0.5 nM R1881 (AID 1259243); note: nearly all actives have a fitted effect of over 50% in size; note: potency is the fitted concentration of half-maximal effect
How it was run: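 Antagonist mode quantitative HTS in MDA-kb2 MMTV-luciferase cells, agonist R1881 at 0.5 nM final, 16 hr exposure at 37C and 0% CO2, luminescent detection.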

[20] = qHTS assay to identify small molecule phospholipidosis (PLD) inducers (AID 1259344; active = well fitted curve in the direction sought with a large enough effect; an effect the other way counts as inactive or inconclusive)
How it was run: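 Image-based: LipidTOX Red pit count/intensity per well and per cell; HepG2, 24 h compound at 37 C, PFA fixation, Hoechst counterstain.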

Sequence of Androgen receptor (Homo sapiens) (P10275 whole entry, looked up): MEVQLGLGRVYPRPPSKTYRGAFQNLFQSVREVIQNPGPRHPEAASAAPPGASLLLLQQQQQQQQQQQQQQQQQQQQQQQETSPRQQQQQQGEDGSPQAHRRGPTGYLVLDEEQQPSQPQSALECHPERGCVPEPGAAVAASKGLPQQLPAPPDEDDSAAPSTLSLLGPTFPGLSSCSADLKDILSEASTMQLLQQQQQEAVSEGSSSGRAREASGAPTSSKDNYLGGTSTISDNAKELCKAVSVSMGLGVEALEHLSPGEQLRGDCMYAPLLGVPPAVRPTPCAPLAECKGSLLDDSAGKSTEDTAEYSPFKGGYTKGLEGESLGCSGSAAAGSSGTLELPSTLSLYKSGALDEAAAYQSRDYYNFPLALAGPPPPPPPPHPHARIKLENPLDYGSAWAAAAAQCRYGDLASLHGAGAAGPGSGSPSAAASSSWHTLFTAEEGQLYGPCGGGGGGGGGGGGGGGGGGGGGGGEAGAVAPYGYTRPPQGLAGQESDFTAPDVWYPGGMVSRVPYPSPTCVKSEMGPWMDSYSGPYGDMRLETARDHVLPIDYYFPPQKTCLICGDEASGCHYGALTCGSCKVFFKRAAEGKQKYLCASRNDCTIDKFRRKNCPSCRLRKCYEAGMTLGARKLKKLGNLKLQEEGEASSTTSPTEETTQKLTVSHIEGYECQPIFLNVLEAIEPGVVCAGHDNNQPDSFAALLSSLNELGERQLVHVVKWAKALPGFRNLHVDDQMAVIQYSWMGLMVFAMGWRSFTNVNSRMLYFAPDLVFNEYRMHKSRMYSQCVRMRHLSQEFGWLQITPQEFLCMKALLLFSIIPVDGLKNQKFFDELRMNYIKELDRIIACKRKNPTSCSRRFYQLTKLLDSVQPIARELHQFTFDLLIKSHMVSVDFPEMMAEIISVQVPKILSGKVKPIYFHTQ
Sequence of Estrogen receptor (Homo sapiens) (P03372 whole entry, looked up): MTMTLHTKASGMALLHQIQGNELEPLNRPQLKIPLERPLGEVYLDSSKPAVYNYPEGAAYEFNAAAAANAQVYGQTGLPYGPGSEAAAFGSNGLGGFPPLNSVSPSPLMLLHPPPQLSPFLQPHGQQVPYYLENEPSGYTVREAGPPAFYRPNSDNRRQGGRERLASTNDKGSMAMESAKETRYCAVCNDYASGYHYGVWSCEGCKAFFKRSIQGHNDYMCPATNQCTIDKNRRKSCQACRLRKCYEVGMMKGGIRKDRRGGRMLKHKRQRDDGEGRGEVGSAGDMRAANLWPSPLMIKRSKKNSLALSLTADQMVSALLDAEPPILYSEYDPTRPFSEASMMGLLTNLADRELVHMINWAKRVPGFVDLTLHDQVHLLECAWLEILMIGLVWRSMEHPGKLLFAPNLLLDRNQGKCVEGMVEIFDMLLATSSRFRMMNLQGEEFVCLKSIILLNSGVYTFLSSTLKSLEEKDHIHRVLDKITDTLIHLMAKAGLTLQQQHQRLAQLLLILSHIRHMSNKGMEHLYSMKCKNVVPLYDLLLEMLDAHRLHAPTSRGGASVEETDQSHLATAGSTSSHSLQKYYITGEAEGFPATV

Cc1ccc(C(C)c2ccc(C)c(C)c2)cc1C
Potency [1]: inactive
Potency [2]: inactive
Potency [3]: inactive
Potency [4]: inactive
Potency [5]: inactive
Potency [6]: inactive
Potency [7]: inactive
Potency [8]: inactive
Potency [9]: inactive
Potency [10]: inactive
Potency [11]: inactive
Potency [12]: inactive
Potency [13]: inactive
outcome [14]: inactive
Potency [15]: inactive
Potency [16]: inactive
outcome [17]: inactive

COc1ccc(OC)c(OC)c1
Potency [1]: inactive
Potency [2]: inactive
Potency [3]: inactive
Potency [4]: inactive
Potency [5]: inactive
Potency [6]: inactive
Potency [7]: inactive
Potency [8]: inactive
Potency [9]: inactive
Potency [10]: inactive
Potency [11]: inactive
Potency [12]: inactive
Potency [13]: inactive
outcome [14]: inactive
Potency [15]: inactive
Potency [16]: inactive
outcome [17]: inactive

C#CCOC(=O)[C@@H](C)Oc1ccc(Oc2ncc(Cl)cc2F)cc1
Potency [1]: inactive
Potency [2]: inactive
Potency [18]: inactive
Potency [4]: inactive
Potency [5]: inactive
Potency [7]: inactive
Potency [8]: inactive
Potency [9]: inactive
Potency [10]: inactive
Potency [11]: inactive
Potency [12]: inactive
Potency [13]: inactive
outcome [14]: inactive
Potency [15]: inactive
Potency [16]: inactive
outcome [17]: inactive

C1=Cc2ccccc2C1
Potency [1]: inactive
Potency [2]: inactive
Potency [18]: inactive
Potency [4]: inactive
Potency [5]: inactive
Potency [6]: inactive
Potency [7]: inactive
Potency [8]: inactive
Potency [9]: inactive
Potency [10]: inactive
Potency [11]: inactive
Potency [12]: inactive
Potency [13]: inactive
outcome [14]: inactive
Potency [15]: inactive
Potency [16]: inactive
outcome [17]: inactive

Oc1ccc(Sc2ccc(O)cc2)cc1
Potency [1]: inactive
Potency [2]: inactive
Potency [18]: inactive
Potency [3]: inactive
Potency [8]: inactive
Potency [9]: inactive
Potency [10]: inactive
Potency [11]: inactive
Potency [12]: inactive
Potency [13]: inactive
Potency [15]: inactive
Potency [16]: inactive
outcome [17]: inactive

NC(N)=N/N=C/c1c(Cl)cccc1Cl
Potency [1]: inactive
Potency [2]: inactive
Potency [3]: inactive
Potency [4]: inactive
Potency [5]: inactive
Potency [6]: inactive
Potency [7]: inactive
Potency [9]: inactive
Potency [19]: 23.7 µM (active)
Potency [12]: inactive
Potency [13]: inactive
outcome [14]: inactive
Potency [15]: 11.9 µM (active)
Potency [16]: 10.6 µM (active)
outcome [17]: inactive

CN(C)CCCNCCCN
Potency [1]: inactive
Potency [2]: inactive
Potency [3]: inactive
Potency [4]: inactive
Potency [5]: inactive
Potency [6]: inactive
Potency [7]: inactive
Potency [8]: inactive
Potency [9]: inactive
Potency [10]: inactive
Potency [12]: inactive
Potency [13]: inactive
outcome [14]: inactive
Potency [15]: 27.2 µM (active)
outcome [17]: inactive

NC(N)=NN=C(/C=C/c1ccc([N+](=O)[O-])o1)/C=C/c1ccc([N+](=O)[O-])o1
Potency [1]: 8.49 µM (active)
Potency [2]: inactive
Potency [18]: 2.39 µM (active)
Potency [4]: 2.13 µM (active)
Potency [6]: 6.01 µM (active)
Potency [7]: 9.52 µM (active)
Potency [8]: inactive
Potency [9]: 9.52 µM (active)
Potency [10]: 11.9 µM (active)
Potency [11]: 6.68 µM (active)
Potency [19]: 1.88 µM (active)
Potency [12]: inactive
Potency [20]: inactive
Potency [13]: inactive
Potency [15]: 2.37 µM (active)
Potency [16]: 2.37 µM (active)

CC(=O)/C(C)=C/C1C(C)=CCCC1(C)C (stereo unspecified)
Potency [1]: 17.4 µM (active)
Potency [2]: inactive
Potency [3]: inactive
Potency [4]: inactive
Potency [5]: inactive
Potency [7]: 15.5 µM (active)
Potency [8]: inactive
Potency [9]: inactive
Potency [10]: inactive
Potency [11]: inactive
Potency [12]: inactive
Potency [13]: inactive
outcome [14]: inactive
Potency [15]: inactive
Potency [16]: inactive
outcome [17]: inactive

Cl/C(=C\n1cncn1)c1ccc(Cl)cc1Cl
Potency [1]: inactive
Potency [2]: inactive
Potency [3]: inactive
Potency [4]: inactive
Potency [5]: inactive
Potency [6]: inactive
Potency [7]: inactive
Potency [8]: inactive
Potency [9]: inactive
Potency [10]: inactive
Potency [11]: inactive
Potency [20]: inactive
Potency [13]: inactive
outcome [14]: inactive
Potency [15]: inactive
Potency [16]: inactive
outcome [17]: inactive

O=C(O)Cn1c(C(=O)Nc2nc(-c3ccccc3Cl)cs2)cc2ccccc21
Potency [1]: inactive
Potency [2]: inactive
Potency [18]: inactive
Potency [4]: inactive
Potency [5]: inactive
Potency [7]: inactive
Potency [9]: inactive
Potency [10]: inactive
Potency [11]: inactive
Potency [12]: inactive
Potency [20]: inactive
Potency [13]: inactive
outcome [14]: inactive
Potency [15]: inactive
Potency [16]: inactive
outcome [17]: inactive

CC1(C)[C@H]2CC[C@]1(C)[C@H](O)C2
Potency [1]: inactive
Potency [2]: inactive
Potency [3]: inactive
Potency [4]: inactive
Potency [5]: inactive
Potency [6]: inactive
Potency [8]: inactive
Potency [9]: inactive
Potency [10]: inactive
Potency [11]: inactive
Potency [20]: inactive
Potency [13]: inactive
outcome [14]: inactive
Potency [15]: inactive
Potency [16]: inactive
outcome [17]: inactive

CCOC(=O)C1=C(C)NC(C)=C(C(=O)OC)C1c1cccc([N+](=O)[O-])c1 (stereo unspecified)
Potency [1]: inactive
Potency [2]: inactive
Potency [18]: inactive
Potency [3]: inactive
Potency [7]: inactive
Potency [8]: 7.56 µM (active)
Potency [9]: inactive
Potency [10]: inactive
Potency [11]: inactive
Potency [12]: inactive
Potency [20]: inactive
Potency [13]: inactive
outcome [14]: inactive
Potency [16]: inactive
outcome [17]: inactive

N#CCCNCCC#N
Potency [1]: inactive
Potency [2]: inactive
Potency [3]: inactive
Potency [4]: inactive
Potency [5]: inactive
Potency [6]: inactive
Potency [7]: inactive
Potency [8]: inactive
Potency [9]: inactive
Potency [10]: inactive
Potency [11]: inactive
Potency [12]: inactive
Potency [13]: inactive
Potency [15]: inactive
Potency [16]: inactive
outcome [17]: inactive

CCCCC(CC)(CO)CO
Potency [1]: inactive
Potency [2]: inactive
Potency [18]: inactive
Potency [3]: inactive
Potency [5]: inactive
Potency [8]: inactive
Potency [9]: inactive
Potency [10]: inactive
Potency [11]: inactive
Potency [13]: inactive
outcome [14]: inactive
Potency [15]: inactive
outcome [17]: inactive

CC(C)CCCC(C)CCO (stereo unspecified)
Potency [1]: inactive
Potency [2]: inactive
Potency [3]: inactive
Potency [4]: inactive
Potency [5]: inactive
Potency [7]: inactive
Potency [8]: inactive
Potency [9]: inactive
Potency [10]: inactive
Potency [11]: inactive
Potency [19]: inactive
Potency [12]: inactive
Potency [13]: inactive
outcome [14]: inactive
Potency [15]: inactive
Potency [16]: inactive
outcome [17]: inactive

CCCCCOC(=O)c1ccc(O)cc1
Potency [1]: 49.6 µM (active)
Potency [2]: inactive
Potency [3]: inactive
Potency [4]: inactive
Potency [5]: 44.2 µM (active)
Potency [6]: 44.2 µM (active)
Potency [8]: inactive
Potency [9]: inactive
Potency [11]: inactive
Potency [12]: inactive
Potency [13]: 24.6 µM (active)
outcome [14]: inactive
Potency [15]: inactive
outcome [17]: inactive
